Compound activity deposited in PubChem by National Center for Advancing Translational Sciences (NCATS).
Lassa entry = inhibitors of Lassa virus binding or entry into cells | 18,000 compounds, 4.1% hits | Potency, µM (series often up to 49.2 µM), inactives show at the top dose activity change, negative = inhibition, most hits filed as inhibitors | Lassa virus pseudotyped entry inhibition, cell-based qHTS
MARV entry inh = Marburg virus entry inhibition | Marburg virus pseudotype entry/binding inhibition, cell-based | Potency, µM (series often up to 49.2 µM), inactives show at the highest dose activity change, negative = inhibition, most hits filed as inhibitors | 18,000 compounds, 6.5% hits
An asterisk follows results filed as active; ? = inconclusive; nt = no result given; ! = not active in a repeat; [ ] = remark or other dose. Only some compounds are listed: those with a hit (about 7.1% of all), similar ones and a draw of the others. Calls come from the whole dose curve; tested in HEK293 cells. % is set by controls: 0 for no effect and ±100 for the full control effect; potency is the fitted concentration of half-maximal effect.

SMILES	Lassa entry	MARV entry inh
COc1cccc(-c2cc(=O)c3cc(NC(=O)c4ccccc4)ccc3[nH]2)c1	?	7.1µM*
C[C@@]12CC[C@@H]3c4ccc(O)cc4CC[C@H]3[C@H]1CC[C@H]2O	-12%[17.8 µM]	7%[17.8 µM]
C[C@@]12C(=O)OC(=O)[C@@]1(C)C1CCC2O1	2µM*	3.5µM*
O=c1c(O)c(-c2ccccc2O)oc2cc(O)cc(O)c12	-7%	-5%
Cc1ccccc1C1(CC(=O)N2CCN(C)CC2)CC(=O)N(Cc2ccncc2)C1=O (centres undefined)	17%	-16%
Fc1ccc([C@H]2CCNC[C@H]2COc2ccc3c(c2)OCO3)cc1	?	11µM*
CC1(C)S[C@H]2[C@@H](N)C(=O)N2[C@H]1C(=O)O	10%	9%
c1ccc(C(NCCNC(c2ccccc2)c2ccccc2)c2ccccc2)cc1	13µM*	7.1µM*
Cc1ccc2c(c1)C(=O)[C@@]1(O)CCN(c3ccccc3)C1=N2	11%	-24%
COC(=O)c1ccc(CN2C(=O)[C@@]3(CC(C)=CC[C@@H](COc4ccccc4)O3)c3c(Br)cccc32)cc1	?	-28%[8.59 µM]
C[C@@](N)(Cc1ccc(O)cc1)C(=O)O	6%	12%
CCN(CCCc1ccccc1)CCCc1ccccc1	?	8.9µM*
COc1cc(/C=C/C(=O)c2cccs2)cc(OC)c1OC	32µM*	?
CCOc1ccc2c(-c3ccnc(Nc4cccc(C(F)(F)F)c4)n3)cnn2n1	nt	8.9µM*
O=CN1CCCN(C(=O)c2cc(NC(=O)c3ccccc3)cc3ncn(C4CCCC4)c23)CC1	-3%	13%
CC1CC[C@@]2(OC1)O[C@@H]1[C@@H](O)[C@H]3C4CC[C@H]5C[C@@H](O[C@@H]6O[C@H](CO)[C@H](O[C@@H]7O[C@H](CO)[C@@H](O)[C@H](O[C@@H]8OC[C@@H](O)[C@H](O)[C@H]8O)[C@H]7O[C@@H]7O[C@H](CO)[C@@H](O)[C@H](O[C@@H]8O[C@H](CO)[C@@H](O)[C@H](O)[C@H]8O)[C@H]7O)[C@H](O)[C@H]6O)[C@H](O)C[C@]5(C)C4CC[C@]3(C)[C@H]1[C@@H]2C (some centres undefined)	14µM*	25µM*
CC(=O)OCOC(=O)CN(CC(=O)OCOC(C)=O)c1ccccc1OCCOc1ccccc1N(CC(=O)OCOC(C)=O)CC(=O)OCOC(C)=O	?	16µM*
CC(C)C[C@H]1C(=O)N2CCC[C@H]2[C@]2(O)O[C@](NC(=O)[C@@H]3C[C@@H]4c5cccc6[nH]cc(c56)C[C@H]4N(C)C3)(C(C)C)C(=O)N12	-15%	?
O=S(=O)(NCCCCCCc1ccccc1)c1cccc2c(Cl)cccc12	1%	9%
O=C(NC1CCN(CCc2c[nH]c3ccccc23)CC1)c1ccccc1	3%	?
Cc1cc2c(cc1Cl)C(c1ccccc1C)CC(=O)O2 (centres undefined)	-19%	6%
Nc1ccc2cc3ccc(N)cc3nc2c1	25µM*	10µM*
CNc1nc(-c2ccc(N(C)C)cc2)nc2ccccc12	-7%	18µM*
CN1CCN(CCC=C2c3ccccc3Sc3ccc(S(=O)(=O)N(C)C)cc32)CC1	20µM*	10µM*
c1ccc(-c2csc(-c3nc4ccccc4[nH]3)n2)cc1	?	7%
SMILES	Lassa entry	MARV entry inh
CC(=O)OC[C@H]1O[C@H](c2cc(C)cc(C)c2)C=C[C@H]1OC(C)=O	-27%[8.59 µM]	26%[8.59 µM]
CC1(C)S[C@H]2[C@@H](NC(=O)C(N)c3ccccc3)C(=O)N2[C@H]1C(=O)O (some centres undefined)	3%	?
CC(C)[C@H](NC(=O)OCc1ccccc1)C(=O)N[C@H](C=O)Cc1ccccc1	-5%	?
CCn1c(-c2ccccc2F)nc2cc(NC(C)=O)cc(C(=O)N(C)Cc3c(C)nc4ccccn34)c21	-6%	-5%
CC1(C)OC2C[C@](O)(C(N)=O)C[C@H](O)[C@H]2O1 (some centres undefined)	0%	10%
C[C@@H]1C[C@@H]2[C@H]3CCC4=CC(=O)C=C[C@]4(C)[C@]3(F)[C@@H](O)C[C@]2(C)[C@@]1(O)C(=O)CO	-6%[17.8 µM]	3%[17.8 µM]
CCN1/C(=C/C=C/c2sc3ccccc3[n+]2CC)Sc2ccccc21	2.5µM*	2.8µM*
NCCCCCN	-10%	4%
Cc1ccc(O)c(N=Nc2ccccc2)n1	18%	9%
CCn1c(-c2nonc2N)nc2c(C#CC(C)(C)O)ncc(OCC3CCCN3)c21 (centres undefined)	nt	1.3µM*
CC(=O)OCC1=C(C(=O)O)N2C(=O)[C@@H](NC(=O)Cc3ccccc3)[C@H]2SC1	-7%	-20%
Cc1cc(-c2ccnc(-n3ncc(C(=O)N(C)Cc4nccs4)c3C)n2)c(C)s1	-4%	-8%
CN(Cc1cnc2ccccn12)C1CCN(c2cccc(NC(=O)c3cccnc3)c2)CC1	-7%	-14%
CC1CC2OC2/C=C\C=C/C(=O)Cc2c(Cl)c(O)cc(O)c2C(=O)O1 (centres undefined)	7.9µM*	2.5µM*
COc1ccc2c(c1)O[C@H](c1ccc3c(c1)OCO3)[C@@H](OC(=O)NC1CCCC1)C2=O	-10%	14%
OCCCNc1nccc(-c2c(-c3ccc(F)cc3)nn3cc(C(F)(F)F)ccc23)n1	-39%	?
NC[C@H](O)c1ccc(O)c(O)c1	0%	28µM*
CCCCCCCCN[C@@H](C)[C@H](O)c1ccc(SC(C)C)cc1	-5%[17.8 µM]	11µM*
O=C1CN=C(c2ccccc2)c2cc([N+](=O)[O-])ccc2N1	-1%	15%
COc1cc(O)c(C(C)=O)c(OC)c1	5.6µM*	8.9µM*
OC[C@@H]1[C@@H](c2ccc(Cl)cc2)C(c2cccc(Cl)c2)=NN1c1ccccc1	-27%	?
Cc1c(O)cccc1C(=O)N[C@@H](CSc1ccccc1)[C@H](O)CN1C[C@H]2CCCC[C@H]2C[C@H]1C(=O)NC(C)(C)C	28µM*	11µM*
C=C[C@H]1CN2CC[C@@H]1C[C@H]2[C@@H](O)c1ccnc2ccccc12	11%[17.8 µM]	?
CC(=O)Nc1ccccc1-c1nc(CNC(=O)c2cccc(F)c2)c(C)o1	-3%	-13%
Cc1cnc(-n2ncc(C(=O)N(C)C3CCOC3)c2C)nc1-c1ccc(F)cc1 (centres undefined)	5%	-9%
SMILES	Lassa entry	MARV entry inh
c1ccc(C[C@@H](c2ccccc2)N2CCCCC2)cc1	-7%	?
CC(=O)Nc1c(N)[nH]c(=O)n(C)c1=O	4%	-3%
Cc1ccc(NC(=O)OC[C@@H]2CSCCS(=O)(=O)N2)cc1	79%	85%
Nc1ccc(CCN2CCN(c3cccc(C(F)(F)F)c3)CC2)cc1	?	-14%
COc1ccc(CN2CC(COCc3ccccc3)Oc3ccccc3S2(=O)=O)cc1 (centres undefined)	nt	-10%
c1cncc(C2CCCCN2)c1 (centres undefined)	14%	-19%
CCc1ccc(OCc2ccccc2C(=O)Nc2ccc3nc(C)cc(N)c3c2)cc1	7.1µM*	4µM*
CC(CN(C)C)CN1c2ccccc2S(=O)(=O)c2ccccc21 (centres undefined)	-5%	?
CCC(=O)N1C2=C(c3ccccc3[C@@H]1CC(=O)Nc1ccc3ccccc3c1)[C@H]1C(=O)N(c3ccccc3)C(=O)[C@@H]1[C@H](C)C2	14%[8.59 µM]	?
